“And” between values parts separate entries of the source, which are not always exact repeats. Identical values can stand only once. Compounds without any hit were thinned out: in the full panel of roughly 83,000, 20% have a hit.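 Growth was measured after 48 h exposure to one concentration of compound in 96-well plates. Values under 10 count as active.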 The source made the active and inactive calls.
tested on: HL-60(TB) leukemia; assay: NCI-60 one-dose screen, 48 h (100 = growth as untreated, 0 = no growth, -100 = all killed); details: 10 µM unless noted

Structure (SMILES) | growth
O=C(C(=O)N1CCOCC1)c1ccc(O[C@H]2O[C@H](CO)[C@@H](O)[C@H](O)[C@@H]2O)cc1 | 113% (inactive)
CN1CCN(Cc2ccc(NC(=O)c3cncc(C#Cc4cnc(N)c5ccccc45)c3)cc2C(F)(F)F)CC1 | -46.3% (active)
O=C1NCCC12CCN(c1c(Cl)cncc1-c1ccc(O)cc1)CC2 | 102% (inactive)
NC(=O)c1ccc[n+](Cc2ccccc2)c1 | 152% (inactive)
N=C(N)c1ccc(-c2ccc(-c3ccc(Cl)cc3)s2)nc1 | -39.1% (active)
CN1CCC(CN2c3ccccc3Sc3ccccc32)C1 (centres undefined) | 63.9% (inactive)
O=C1NC(=O)C2(CCc3ccccc32)N1 (centres undefined) | 93.7% (inactive) and 106% (inactive)
COc1ccccc1/C=N\N=C(N/N=C/c1ccccc1OC)N/N=C/c1ccccc1OC | 31.3% (inactive) and 41.7% (inactive)
OC(Cc1cccnc1)c1ccccc1 (centres undefined) | 64.3% (inactive)
CCCCNC(=O)Oc1ccc(/C(=C(\C)c2ccc(OC)cc2)c2ccc(OCCN3CCCCC3)cc2)cc1 | 34.6% (inactive)
COc1ccc(S(=O)(=O)Nc2ccc(OCc3nnc(-c4ccc(Cl)cc4)o3)c(F)c2)cc1 | 51.2% (inactive)
Cc1cccc(Cl)c1NC(=O)c1ccc2nc(NC(=O)NC3CC(C)(C)NC(C)(C)C3)sc2c1 | 110% (inactive)
Oc1ccc(Cl)cc1/C=N\NC(=S)N/N=C/c1cc(Cl)ccc1O | 12.2% (inactive)
COc1cccc(CC(C)=C(c2ccc(OCCN(C)C)cc2)c2ccc(OCCN(C)C)cc2)c1 | -62.5% (active)
O=C(c1ccc(-c2nc(CSc3nc4ccccc4s3)no2)cc1)N1CCSCC1 | 27% (inactive)
CC(O)Cn1cnc2c1c(=O)n(C)c(=O)n2C (centres undefined) | 97.1% (inactive)
CC(C)c1[nH]ncc1-c1nc2ccc3[nH]ncc3c2c2c1CCCC2 | 13.4% (inactive)
O=C1Nc2ccc(F)cc2/C1=C\c1c(-c2ccccc2)nc2ccccn12 | 56.4% (inactive)
COc1cc(C(=O)/C=C/c2c(C)n([O-])c3ccc(C(F)(F)F)cc3[n+]2=O)cc(OC)c1OC | 69% (inactive)
Cc1ccc(S(=O)(=O)C2=C3C(=C(c4ccccc4)c4ccccc43)CN(S(=O)(=O)c3ccc(C)cc3)C2)cc1 | 65.7% (inactive)

Structure (SMILES) | growth
Cc1ccc(C(O)C2=CC(=O)c3ccccc3C2=O)cc1 (centres undefined) | 92.1% (inactive)
CC(=O)N1c2ccccc2NC2=C(C(=O)N(C)C2(C)C)C1C (centres undefined) | 7.5% (active)
CC(C)(C)c1ccc(S(=O)(=O)N[C@H]2CC[C@H]3[C@@H]4CCc5cc(OS(=O)(=O)O)ccc5[C@H]4CC[C@]23C)cc1 | 19.6% (inactive)
CC(=O)Nc1nc(C)c(C(=O)NNS(=O)(=O)c2ccccc2)s1 | 174% (inactive)
O=C(O)c1ccc(CNS(=O)(=O)c2ccc3ccccc3c2)cc1 | 68.1% (inactive)
N#CC(C#N)=C/C=C/c1cccc([N+](=O)[O-])c1 | -10.5% (active) and -9.74% (active)
CNC(=O)c1cc(Oc2ccc3nc(NC(C)=O)sc3c2)ccn1 | 98.9% (inactive)
CC(C)OCc1cc(CN2CCN(c3cccc(Cl)c3)CC2)c(O)c2ncccc12 | -46% (active)
Cc1cc(O)c(C(C)C)cc1S(=O)(=O)O (tested in a mixture with another compound) | 84.2% (inactive) and -0.846% (active) and 104% (inactive)
COC(=O)Nc1nc2ccc(C(=O)c3ccccc3)cc2[nH]1 | 7.13% (active) and -59.3% (active) and -3.38% (active)
CC(=O)N1c2ccccc2NC2=C(C(=O)N(Cc3ccccc3)C2(C)C)C1c1ccco1 (centres undefined) | 9.63% (active)
O=C(Nc1ccc(Cl)c(C(F)(F)F)c1)Nc1ccc(-c2cccnc2)cc1N1CCC(CO)CC1 | -6.89% (active)
N#Cc1ccc(/C=C/C(=O)c2ccccc2)cc1 | -15.6% (active) and 17.7% (inactive)
CC(C)n1cnc2c(Nc3cccc(Cl)c3)nc(N[C@H]3CCCC[C@@H]3N)nc21 | 25.1% (inactive)
O=C(CC(SCc1ccccc1)c1ccccc1)c1ccccc1 (centres undefined) | 66.7% (inactive)
Cn1cc(-c2csc(-c3cn(CCCN4CCCCC4)c4ccc(F)cc34)n2)c2cccnc21 | 56.3% (inactive)
C=C(C)[C@@H]1CC[C@]2(C(N)=O)CC[C@]3(C)[C@H](CC[C@@H]4[C@@]5(C)CCCNC(C)(C)[C@@H]5CC[C@]43C)[C@@H]12 | 61.1% (inactive)
COc1ccc(-n2sc(=O)n(Cc3ccc(COC(=O)C(C)c4ccc(CC(C)C)cc4)cc3)c2=O)cc1 (centres undefined) | -43.3% (active)
Cn1cc(-c2noc(-c3cn(C)c4ncc(F)cc34)n2)c2ccccc21 | 85.5% (inactive)

Reference: PubChem BioAssay (NCI)
